# Abeta rescue: restores growth of yeast expressing A-beta42 peptide; 0.063% of 410,000 active; Potency, µM (highest dose often 46.1 µM), most hits filed as activators; AID 1347071; yeast expressing A-beta42, growth rescue, OD600, 48 h; response scale: 0% DMSO, 100% iron-clioquinol control; further: nearly all actives have a fitted effect of over 55% in size
#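 Growth rescue measured by 600 nm absorbance after 48 h yeast culture at 30 C with compound. Values normalized between DMSO and an equimolar ferric chloride plus clioquinol control.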
# TDP-43 yeast inh: TDP-43 toxicity inhibition in yeast. 1.8% of 410,000 active. TDP-43 expressing yeast growth rescue, BacTiter-Glo, 24 h. Potency, µM (series often up to 46.1 µM), hits mostly activators; further: nearly all actives have a fitted effect of over 50% in size
#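 Luminescence from BacTiter-Glo reports growth of TDP-43-expressing yeast after 24 hr at 30 deg C with compound. Cells were raffinose-pregrown to mid-log, then seeded in galactose medium at OD600=0.02.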
# aSyn yeast inh: alpha-synuclein toxicity inhibition in yeast | 0.14% of 370,000 active | Potency, µM (top dose mostly 46.1 µM), hits mostly activators | Yeast expressing alpha-synuclein, growth rescue, BacTiter-Glo, 24 h | AID 652106; further: nearly all actives have a fitted effect of over 65% in size
#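 Readout is rescue of growth in alpha-synuclein-expressing yeast, so inhibitors of toxicity appear as activators. Growth after 24 hr at 30 deg C in galactose medium is quantified by luminescence.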
# uPA generation: inhibitors of cell surface uPA generation; cell surface uPA generation assay, qHTS; Potency, µM (titrated, usually from 38.3 µM), usual class: inhibitors; 0.31% of 330,000 active; AID 540303; active means well fitted inhibition curve with a large enough effect; inconclusive means small, poorly fitted or top-dose-only effect; inactive means no such curve, though single readings can be large or run the other way; tested in mouse RAW 264.7 cells; further: nearly all actives have a fitted effect of over 55% in size
# FUS suppressor: suppressors of FUS proteinopathy in yeast; AID 1347120; 0.24% of 390,000 active; S. cerevisiae FUS-expressing, growth rescue, OD600, 24 h; Potency, µM (doses to about 76.6 µM), actives largely listed as activators; further: nearly all actives have a fitted effect of over 55% in size
#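 Compound concentration series was pinned onto galactose-induced FUS-expressing yeast seeded at OD 0.005. Plates sat 24hr at 30C; absorbance at 600 nm gave growth. DMSO served as background control.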
# BCR signal inh: blocks chronic active B-cell receptor signaling; ABC-DLBCL IkBa-CBG/CBR reporter, luminescence ratio, 4 h; Potency, µM (doses to about 46.1 µM), actives largely listed as inhibitors; 0.05% of 340,000 active; AID 493014; active means well fitted inhibition curve with a large enough effect in the signal ratio, with a control signal flat, not every such curve was filed as active; inconclusive means small, poorly fitted or top-dose-only effect, or effect the other way, or a change in a side signal; the % refers to the signal ratio
#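 TMD8 ABC-DLBCL cells carrying doxycycline-inducible green luciferase fused to IkappaBalpha plus unfused red luciferase were exposed to compounds (up to 46 uM) for 4 hrs at 37C. Activity came from the overlap-corrected green/red luminescence ratio.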
# Hits are given with their value; – = inactive; ? = inconclusive; · = no result given; [ ] = another dose, or the depositor's remark. Only some compounds are listed: those with a hit (about 2.3% of all), similar ones and a draw of the others. Unless noted, the call rests on the fitted dose curve; in most records, active means well fitted curve in the direction sought with a large enough effect; inconclusive means small, poorly fitted or top-dose-only effect, or another doubt; inactive means no such curve, though single readings can be large; an effect the other way counts as inactive or inconclusive.
SMILES,Abeta rescue,TDP-43 yeast inh,aSyn yeast inh,uPA generation,FUS suppressor,BCR signal inh
COc1ccc(Nc2nc(-c3c(C)nc4ncccn34)cs2)cc1,–,–,–,–,–,3.5µM
Cc1ccccc1Nc1nc(N)nc(CSc2ccc(F)cc2)n1,–,25.1µM,–,–,–,–
Cc1ccc(SCC(=O)Nc2nccs2)cc1,–,11µM,–,–,–,?
COc1cc(NC(=O)c2ccccc2Cl)c2ncccc2c1,–,20µM,–,?,–,–
COc1ccc(OCC(=O)O/N=C(\N)c2ccc(OC)c(OC)c2)cc1,–,–,–,–,–,–
O=C(O)c1ccc(-c2ccccc2)[nH]1,–,?,–,–,–,?
Cc1ccccc1-n1c2nc(=O)[nH]c(=O)c-2cc2c(Cl)cccc21,–,3.5µM,·,·,–,·
CC1(C(=O)NCc2ccc3c(c2)OCO3)CCN1C(=O)C1(c2ccc(Cl)cc2)CC1 (stereo unspecified),–,25µM,–,·,–,·
CC(C)c1ccc(O)c(C(=O)c2cnn(-c3ccccc3)c2)c1,–,20µM,–,–,–,·
COc1ccc(Br)cc1/C=C/C(=O)Nc1ccc(C)cc1,–,15.8µM,–,–,–,?
Cc1ccccc1C(=O)NC(=S)Nc1ccc(S(=O)(=O)N2CCN(C)CC2)cc1,–,–,–,–,–,?
O=C(Nc1cccn(Cc2c(F)cccc2Cl)c1=O)NC1CCCCC1,–,–,–,11µM,–,?
Cc1nc(SCc2nc3c([N+](=O)[O-])cccc3[nH]2)c2oc3ccccc3c2n1,?,·,·,–,–,–
CCOC(=O)CNC(=O)CSc1nc(C)cc(C)c1C#N,–,–,–,–,–,–
COc1ccc(N2CCN(C(=O)CCC(=O)N3CCOc4ccc(Cl)cc43)CC2)cc1,–,15.8µM,–,–,–,–
Cc1cc(N2CCN(c3ccccc3F)CC2)n2cnnc2n1,–,?,·,·,–,·
Cc1cc(=O)[nH]c(N/N=C/c2ccccc2C(F)(F)F)n1,–,–,–,–,–,–
CCO[C@@H]1OC(C(=O)N2CCOCC2)=C[C@H](c2cn(C(C)=O)c3ccccc23)[C@H]1CCCO,–,?,–,–,–,?
CC(C(=O)Nc1ccc(Cl)cc1)c1ncc(C(F)(F)F)cc1Cl (stereo unspecified),–,–,–,·,–,?
CCCCNC(=O)CSc1nc2nc(C)c(Cc3ccccc3C)c(C)n2n1,–,–,·,·,–,·
COc1ccc(C(C)=O)cc1CSc1nnc(Nc2ccc(C)cc2C)s1,–,20µM,?,–,–,–
Cc1ccc(S(=O)(=O)Cc2ccc(C(=O)NCCc3ccc(Cl)cc3)o2)cc1,–,?,·,·,–,·
Cc1ccc(-c2nc3ccccn3c2Nc2ccccc2)o1,–,–,–,–,–,–
O=C(NCc1cccnc1)/C(=C\c1ccc(-c2ccc(Cl)c(Cl)c2)o1)S(=O)(=O)c1ccccc1,–,–,–,10µM,·,?
COc1cccc(Nc2nc(-c3sc(NC(=O)c4ccco4)nc3C)cs2)c1,–,–,–,–,?,?
SMILES,Abeta rescue,TDP-43 yeast inh,aSyn yeast inh,uPA generation,FUS suppressor,BCR signal inh
COc1ccc(OC)c(C(=O)c2nc3c(n2O)CCCCC3)c1,–,–,–,–,–,–
O=C(CCl)N(c1ccccc1)c1ccccc1,–,18µM,–,–,–,?
CCOC(=O)N1CCN(c2c(NCc3ccc(Cl)cc3)c(=O)c2=O)CC1,–,–,–,2.82µM,–,?
COc1cc2c(cc1OC)C(COc1ccc([N+](=O)[O-])cc1)N(C(C)=O)CC2 (stereo unspecified),–,–,–,–,–,–
C/C(=N\NC(=S)NCc1ccccc1)c1ccccc1F,11.2µM,–,–,–,–,?
O=C(CC1S/C(=N\S(=O)(=O)c2ccccc2)N(c2ccccc2)C1=O)Nc1ccc(F)cc1 (stereo unspecified),–,–,–,–,17.8µM,–
COc1ccc(-c2c(C)nn3c(C(F)(F)F)cc(C)nc23)cc1,–,–,–,·,–,·
CCOCCCNC(=O)NC(=O)CN1CCN(S(=O)(=O)c2ccc3c(c2)OCCO3)CC1,·,–,–,–,–,–
O=CNC1CCCc2c1[nH]c1ccc(Cl)cc21 (stereo unspecified),–,14µM,–,–,·,?
Clc1ccc2nc(CN3CCCCCC3)cn2c1,–,–,–,–,–,–
COc1ccc(-c2csc(C(O)c3cccc(OC)c3)n2)cc1 (stereo unspecified),?,20µM,3.5µM,·,–,·
Cc1cccc2nc(Cn3c(=O)n(-c4ccccc4)c(=O)c4c5c(sc43)CCC5)cc(=O)n12,–,–,·,·,–,·
OCC1OC(n2cnc3c(NC4CCCCC4)ncnc32)C(O)C1O (stereo unspecified),–,–,–,–,–,12.6µM
CCCCCCCCN1C(=O)[C@H](CC(=O)NCCC(C)C)C[C@@]2(C(=O)OCC)CCCC=C12,–,–,–,·,?,·
O=C(c1cc2ccccc2cc1O)N1CCN(c2cccc(Cl)c2)CC1,?,11µM,–,–,–,–
Cc1ccc(SC[C@H](C)CN2CCC(NC(=O)OCc3ccccc3)CCC2=O)cc1 (stereo partly specified),–,?,25µM,·,?,·
O=C(O)c1cccc2c1C(=O)N(CC1CCCO1)C2 (stereo unspecified),–,–[9.22 µM],–,–,–,–
c1ccc(CCc2nn3c(Cn4cnc5ccccc54)nnc3s2)cc1,–,–,–,–,–,–
CSc1ccc(-c2nc3cnccn3c2Nc2ccc3c(c2)OCO3)cc1,–,25µM,–,–,–,?
Cc1ccc(CNC(=O)Cn2c(=O)cc(-c3ccccc3)c3c(C)nn(C)c32)cc1,–,22µM,·,·,–,·
COc1ccc(NC(=O)c2nn(C)c3c2CSc2ccc(C)cc2-3)cc1OC,–,22µM,·,·,–,·
CCCC(=O)N1c2ccccc2C(=C2SC(C(=O)OC)=C(C(=O)OC)S2)C(=S)C1(C)C,–,?,–,–,–,–
Cc1c(C)c2c(OCC(=O)NCc3ccco3)cc3c(c2oc1=O)CCC(C)(C)O3,–,–,–,–,–,–
N#C/C(=C/c1ccccc1[N+](=O)[O-])c1nc(C2CC2)cs1,–,?,–,–,·,–
Clc1ccccc1N=C1NN=C(c2cccs2)CS1,–,11µM,–,–,–,?
O=[N+]([O-])c1ccc2[nH]c(O)c(N=NC(=S)Nc3cccnc3)c2c1,–,10µM,–,–,–,–
Cc1ccc(-c2nc(CS(=O)CC(=O)N3CCN(c4ccc(F)cc4)CC3)c(C)o2)cc1 (stereo unspecified),–,?,–,–,–,–

# Source: PubChem BioAssay (National Center for Advancing Translational Sciences (NCATS))
